# Data published in PubChem BioAssay (NCI).
# About 83,000 compounds went through this panel and 20% of them were active in at least one assay; those are over-represented in the sample as a whole.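 Compound tested at a single concentration for 48 hours in 96-well plates; a percent growth value below 10 was scored as active.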 Values without a mark were called inactive. Calls of active or inactive are those of the source.
# System: MALME-3M melanoma
# Experiment: NCI-60 one-dose screen, 48 h (100 = growth as untreated, 0 = no growth, -100 = all killed)
# Details: 10 µM unless noted
row,SMILES,growth
1,C=C1CCC2C3(C)COC(c4cc(F)cc(F)c4)OC3CCC2(C)C1CC(O)C1=CCOC1=O (stereo not drawn),88.6%
2,CC(=O)Nc1ccc(C(=O)NC(=S)Nc2ccc(S(N)(=O)=O)cc2)cc1,89.9%
3,COc1cc(C2CC(c3cc(OC)c(OC)c(OC)c3)=Nc3c(N)nc(N)nc3N2)ccc1Oc1nc(NCCO)nc(N2CCOCC2)n1 (stereo not drawn),98.5%
4,CC1=C(C(=O)c2ccccc2)C(c2cccc(Cl)c2Cl)n2c(nc3ccccc32)N1 (stereo not drawn),57.9%
5,CN1CCc2c(sc3ncnc(N/N=C/c4ccc(Cl)cc4Cl)c23)C1,-62.4% (active)
6,O=C(COc1ccc(NC(=O)Nc2ccc(Cl)c(Cl)c2)cc1)N=Nc1c(O)[nH]c2ccc(Br)cc12,-85.4% (active)
7,Cn1cc(NC(=O)c2cc(NC(=O)c3ccc(C#Cc4ccccc4)cc3)cn2C)cc1C(=O)NCCCN1CCOCC1,-84.8% (active)
8,COCOc1cc2oc(C(=O)N[C@@H](Cc3ccccc3)C(O)C(=O)NCc3ccccc3)c(C)c(=O)c2cc1OCOC (stereo partly drawn),22.3%
9,Cc1ccc(C(=O)CSc2nc3ccc(C)cc3c(=O)n2-c2ccc(F)cc2)cc1,79.6%
10,CC(C)c1ccc2c(N)c(C(=O)Nc3ccc(C(F)(F)F)cn3)sc2n1,63%
11,CN(C)CCn1c2ccccc2c2nc3ccc([N+](=O)[O-])cc3nc21,-14.4% (active)
12,COc1cc2c(c(OC)c1OC)C(=O)CC(c1cccc(NC(=O)c3cc(NC(=O)[C@H](CO)NC(=O)OC(C)(C)C)ccc3Cl)c1)O2 (stereo partly drawn),43.2%
13,Cc1cccc(NC(=O)[C@]23CCC(C)(C)CC2C2=CCC4[C@@]5(C)C[C@@H](O)[C@H](O)[C@@](C)(CO)C5CC[C@@]4(C)[C@]2(C)CC3)c1 (stereo partly drawn),28.3%
14,CC(=O)Nc1ccc(-n2cnc3ccc(-c4ccc(O)cc4)cc32)cc1,50.3%
15,NC(=S)Nc1cccc(NC(N)=S)c1,84.3%
16,O=C(/C=C/c1ccc(O)c(O)c1)NC1CCOC1O (stereo not drawn),103%
17,CCN1C(=O)/C(=N\N=C(/C)c2ccc3c(c2)Nc2ccccc2S3)c2cc(Cl)ccc21,35.9%
18,S=C(NCCc1ccccc1)Nc1ccc(OCc2nc3ccccc3[nH]2)cc1,102%
19,COc1ccc(-c2nc(SC(C)C)nc(NCCc3c[nH]c4ccccc34)c2C#N)cc1,78.8%

row,SMILES,growth
1,S=C(Nc1ccccc1)Nc1ccc(OCc2nc3ccccc3[nH]2)cc1,51.6%
2,CC1(C)CC[C@]2(C(=O)Nc3ccc(Br)cc3)CC[C@]3(C)C(=CCC4[C@@]5(C)C[C@@H](O)[C@H](O)[C@@](C)(CO)C5CC[C@]43C)C2C1 (stereo partly drawn),33.2%
3,CC12CC[C@@H]3[C@]4(C)COC(c5c(F)cccc5F)O[C@@H]4CC[C@@]3(C)[C@@H]1CC(C1=CCOC1=O)O2 (stereo partly drawn),60.4%
4,Cc1ccc(Cc2cnc(NC(=O)c3ccc(/C=C4\SC(=S)N(C)C4=O)cc3)s2)cc1,25.2%
5,CC(=O)Nc1ccc(-n2cnc3cc(-c4ccc(O)cc4)ccc32)cc1C(F)(F)F,19.1%
6,Cn1cc(NC(=O)c2cc(NC(=O)c3ccc(/C=C/c4ccccc4)cc3)cn2C)cc1C(=O)NCCCN1CCOCC1,-83.3% (active)
7,CN(C)CCCNC(=O)c1cc(NC(=O)c2cc(NC(=O)c3ccc(/C=C/c4ccccc4)cc3)cn2C)cn1C,35%
8,CC(=O)OC[C@@]1(C)C2CC[C@]3(C)C(CC=C4C5CC(C)(C)CC[C@]5(C(=O)Nc5ccc(Br)cc5)CC[C@]43C)[C@@]2(C)C[C@@H](OC(C)=O)[C@@H]1OC(C)=O (stereo partly drawn),55.9%
9,COc1ccc(NC(=O)Cn2c(O)c(N=Nc3ccc(S(N)(=O)=O)cc3)c3ccccc32)cc1,29.8%
10,S=C(Nc1ccc(OCc2nc3ccccc3[nH]2)cc1)NC1CCCCC1,67.6%
11,Cc1ccc(NC(=O)[C@]23CCC(C)(C)CC2C2=CCC4[C@@]5(C)C[C@@H](O)[C@H](O)[C@@](C)(CO)C5CC[C@@]4(C)[C@]2(C)CC3)cc1 (stereo partly drawn),49.5%
12,O=S(=O)(Nc1cccc(-n2cnc3cc(-c4ccc(O)cc4)ccc32)c1)C1CC1,46.1%
13,Cn1cc(-c2nnc(N)nc2-c2c[nH]c3ccccc23)c2cccnc21,38.2%
14,CN(C)c1ccnc(CNCCSC2(c3ccc(C(F)(F)F)cc3)c3ccccc3CCc3ccccc32)c1,-91.8% (active)
15,CC1=C(C(=O)OC(C)C)C(c2cccc(O)c2)NC(=S)N1 (stereo not drawn),92.7%
16,N/N=C(\N)c1c(N)nc(=S)[nH]c1-c1ccc(Cl)cc1Cl,92.3%
17,COc1ccc2[nH]cc(-c3nnc(N)nc3-c3c[nH]c4ncc(Br)cc34)c2c1,92.5%
18,COc1cc(C2CC(c3cc(OC)c(OC)c(OC)c3)=NN2c2ccccc2)ccc1OCc1ccc(C)cc1 (stereo not drawn),95.3%
19,O=C(N/N=C/c1ccc(-c2ccc(O)cc2)o1)c1[nH]c2ccc(Br)cc2c1-c1ccccc1,-26.8% (active)
